# Shown are actives, neighbours in structure and some others; about 12% of the full set was active somewhere.
# JMJD2A Tudor – blocks the human JMJD2A Tudor domain; AlphaScreen JMJD2A-Tudor / H3K4me3 peptide binding; Potency, µM (top dose mostly 114 µM), inactives show at the top dose activity change, negative = inhibition, most hits filed as inhibitors; 4.4% of 390,000 active; further: potency means the concentration at half of the fitted maximal effect; on the % scale 0 is the no-effect control and ±100 the full control effect; nearly all actives have a fitted effect of over 50% in size
# G9a block – G9a (human) methyltransferase inhibition; Q96KQ7; G9a H3K9 monomethylation, AlphaScreen, 2 h; Potency, µM (titrated, usually from 102 µM), for the others: at the highest dose activity, negative = inhibition, usual class: inhibitors; 8.8% of 350,000 active; AID 504332; further: potency means the concentration at half of the fitted maximal effect; on the % scale 0 is the no-effect control and ±100 the full control effect; nearly all actives have a fitted effect of over 75% in size
#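 Chemiluminescent proximity detection of H3K9 monomethylation, read after 10 min bead incubation in the dark. Reaction: 20 nM G9a, 500 nM biotin-H3K9 peptide, 20 uM SAM cofactor, 2 h, room temperature, following 15 min enzyme-compound preincubation.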
# PI5P4K alpha inh – inhibitors of human PI5P4K alpha; P48426; PI5P4Kalpha enzyme, ADP-Glo luminescence, 60 min; active compounds read low; 1.2% of 330,000 active; AID 652105; max response, %; active means max response of -50% or lower; inconclusive means between -30% and -50%; inactive means -30% or higher; further: value at the top dose of about 77 µM; on the % scale 0 is the no-effect control and ±100 the full control effect
#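 qHTS, 1536-well: enzyme/substrate mix, compound by pin tool, 5 microM ATP final; RT 60 min; ADP-Glo reagents 1 (45 min) then 2 (30 min); luminescence.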
# BAZ2B inh – blocks human BAZ2B. 4.4% of 360,000 active. AlphaScreen BAZ2B-H3K14Ac peptide displacement. Potency, µM (doses to about 114 µM), for the others: at the highest dose activity change, negative = inhibition, hits mostly inhibitors. Q9UIF8; further: potency means the concentration at half of the fitted maximal effect; on the % scale 0 is the no-effect control and ±100 the full control effect; nearly all actives have a fitted effect of over 60% in size
#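 AlphaScreen displacement: compounds (up to 110uM) incubated 30 min at room temperature with a preformed 50 nM BAZ2B/50 nM biotinylated H3K14Ac peptide complex in PBS pH 7.4 with Tween-20. Donor and acceptor beads at 10 ug/mL final added, 20 min light-protected before reading.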
# HP1b binding inh – inhibitors of HP1-beta chromodomain binding to methylated histone tails | 0.56% of 390,000 active | P83916 | Potency, µM (top dose mostly 114 µM), without a hit: top-dose activity change, negative = inhibition, most hits filed as inhibitors | AlphaScreen HP1-beta / biotin-H3K9me3 peptide binding; further: potency means the concentration at half of the fitted maximal effect; nearly all actives have a fitted effect of over 70% in size
#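 Compound inhibition of the preformed complex between 50 nM HP1-beta and 50 nM biotinylated H3K9me3 peptide was read by AlphaScreen. Buffer was PBS pH 7.4 with 0.01% Tween-20. Incubations ran 30 min at room temperature, with 10 ug/mL donor/acceptor beads.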
# PLK1 PBD inh – inhibitors of human PLK1 polo-box domain binding; Potency, µM, for the others: max response, negative = inhibition, most hits filed as inhibitors; P53350; 2.8% of 360,000 active; Plk1 PBD binding of FITC phosphopeptide, fluorescence polarization; further: potency means the concentration at half of the fitted maximal effect; series mostly up to about 57 µM; on the % scale 0 is the no-effect control and ±100 the full control effect; nearly all actives have a fitted effect of over 65% in size
# Active calls of the source: *; u = inconclusive; x = not tested or not shown; ! = not confirmed by another sample; [ ] = another dose, or the depositor's remark. Unless noted, the call rests on the fitted dose curve; in most records, active means well fitted curve in the direction sought with a large enough effect; inconclusive means small, poorly fitted or top-dose-only effect, or another doubt; inactive means no such curve, though single readings can be large; an effect the other way counts as inactive or inconclusive.
SMILES,JMJD2A Tudor,G9a block,PI5P4K alpha inh,BAZ2B inh,HP1b binding inh,PLK1 PBD inh
COc1ccc(OC)c(/C=N/NC(=O)c2ccc(=O)[nH]n2)c1,-13.2%,-14.9%[59 µM],0.6,-34.8%,12.5%[57 µM],-4.8%
O=C(COC(=O)/C=C/c1cccs1)Nc1nc(-c2ccccc2)cs1,-9.1%,1.12µM*,0.4,5.0%,57.6%,-15.8%
CN1CCN(C(CNS(=O)(=O)c2ccc(Br)cc2)c2ccc3c(c2)OCO3)CC1 (configuration not stated),-16.4%,79.4µM*,6.0,0.4%,18.6%,-13.7%
Cn1c(=S)[nH]c2[nH]c(=O)cnc2c1=O,89.1µM*,u,-52.0*,-9.6%,25.1%,1.6%
Cc1cc(Nc2cccc(O)c2)c2cccc(Br)c2n1,-4.1%,3.7%[59 µM],x,-17.9%,37.3%,x
COc1ccc(/C=N/Nc2nc(-c3cccc(S(=O)(=O)N4CCCC4)c3)cs2)cc1OC,-27.7%,12.6µM*,-13.5,-31.7%,18.3%,3.9%
Cc1c(C)n(C)c2ccc(C(=O)NCCCN3CCN(C)CC3)cc12,u,u,1.3,-22.7%[57.1 µM],5.9%,1.4%
CC1=C(C(=O)N2CCOCC2)C(c2ccc(O)cc2)NC(=S)N1 (configuration not stated),-10.3%,u,0.9,0.1%,31.4%,-7.9%
OCCCCC#Cc1c(-c2ccsc2)sc2ccccc12,46.5%,52.1%,70.5,28.8%,101.3%,-0.7%
CCC(=O)N1c2ccccc2CC1C(=O)NCCc1ccccc1 (configuration not stated),-18.5%,24.6%[59 µM],x,-1.4%,4.3%,x
COc1ccc(OC)c(C2=NS(=O)(=O)N(C)C(C(=O)NCc3cccs3)=C2)c1,22.4µM*,-2.1%,-13.1,-29.8%,-6.6%,26.7µM*
COC(=O)c1ccc(-n2c(CCC(=O)O)ccc2-c2ccc(C)cc2)cc1,u,14.1µM*!,-1.8,44.7µM*,13.4%,-17.9%
Nc1ccccc1SC/C=C/CSc1ccccc1N,-17.6%,11.2µM*,6.0,-21.7%,25.7%,11.9µM*
O=c1[nH]c(CSc2nc3ccccc3s2)nc2ccccc12,-24.0%,u,-14.2,1.6%,-3.8%,u
Cc1ccc(-n2ncc3c(NC4CCCCC4)ncnc32)cc1C,1.2%,2.4%[59 µM],x,-0.2%,27.1%,x
CC(=O)c1ccc2c3c(cc(C)c2c1)CCCC3,141.4%,x,21.8,x,167.7%,-17.5%
CCCOc1ccc(Cn2c(=O)oc3ccc(C)cc32)cc1,29.6%,138.9%,23.1,28.5%,41.8%[57 µM],-1.4%
Cc1ccc(N=C2NC(=O)/C(=C\c3ccco3)S2)cc1,u,u,-56.8*,39.8µM*,-20.9%,-25.3%
CC(=O)NC(=O)NC1OC(=O)C(Cl)=C1Cl (configuration not stated),1.5%[57.1 µM],39.8µM*,-14.9,3.4%,36.1%,u
Cc1ccc(S(=O)(=O)Nc2nc(C)c(C(=O)NNS(=O)(=O)c3ccccc3)s2)cc1,-13.4%,50.1µM*,2.0,-34.0%,27.1%,-1.4%
Cn1nnc(NC(=S)NC(=O)c2cccc3ccccc23)n1,2.82µM*,7.94µM*,-6.1,-37.7%,-17.1%[57 µM],-23.1%
Cn1c(=O)c2c(=O)cc(NNC(=O)CC#N)[nH]c2n(C)c1=O,-26.5%,u,-24.0,-38.6%,-0.4%,29.9µM*
NC(=O)C1CCN(C(=O)COc2ccc3c4c(c(=O)oc3c2)CCCC4)CC1,-32.0%,-36.6%,0.4,u,6.1%,3.7%
COc1ccc(N2CCN(C(=O)C3Cc4ccccc4CN3C(=O)c3ccccc3)CC2)cc1 (configuration not stated),-34.7%,50.1µM*,5.5,u,-12.0%,-8.4%
Cc1ccc(NC2=Nc3ccccc3N3C2=Nc2c(c(C)nn2-c2ccccc2)C3c2ccc(O)c(O)c2)cc1 (configuration not stated),-25.7%,37.5%[0.501 µM],-74.7*,-26.5%,44.3%,-8.2%
SMILES,JMJD2A Tudor,G9a block,PI5P4K alpha inh,BAZ2B inh,HP1b binding inh,PLK1 PBD inh
O=C(O)Cc1cn(-c2ccccc2)nc1-c1ccc(Cl)cc1,7.8%,7.4%,-3.8,1.7%,23.0%,-2.0%
Cc1c(C#N)c(O)[nH]c(=O)c1N=Nc1ccc(S(N)(=O)=O)cc1,u,79.4µM*,-76.3*,-11.6%,u,-16.6%
Cc1ccnn1CCC(=O)N1CCCC(Nc2ccc(F)c(F)c2)C1 (configuration not stated),-6.9%,-26.6%,-8.8,16.3%[57.1 µM],60.2%,-12.4%
COc1ccc(NC(=O)c2nc(-c3ccc(C)cc3)n3c2CCCCC3)c(OC)c1,-10.5%,4.7%[59 µM],x,0.2%,23.8%,x
C[C@@H](O)[C@@H]1NC(=O)c2cc([N+](=O)[O-])cc(I)c2NCC[C@@H](C(N)=O)NC(=O)CNC1=O,-21.1%,50.1µM*,3.0,-4.5%,25.0%,-20.4%
Cc1cc(C)c2oc(C(=O)NC3CCS(=O)(=O)C3)cc(=O)c2c1 (configuration not stated),-6.2%,35.7%,-5.1,-14.6%,47.5%,-3.2%
CCCCSc1nc2c(c(=O)[nH]c(=O)n2C)n1CCc1ccccc1,-18.4%,u,-4.1,-2.6%,18.0%,-9.6%
COc1cccc(/C=C2\SC(=S)N(CCCC(=O)N(CCO)c3ccccc3)C2=O)c1,35.5µM*,u,17.6,u,-22.7%,4.8%
CCOc1ccccc1N1CCN(Cc2ccco2)CC1,3.55µM*,-6.0%[12.7 µM],x,50.1µM*,u,-6.2%
COC(=O)N1CCN(/[N+]([O-])=N/Oc2ccc([N+](=O)[O-])cc2[N+](=O)[O-])CC1,-12.4%,x,x,x,39.4%,x
Cc1[nH]c2ccccc2c1C(c1ccccn1)N1CCCC1 (configuration not stated),-11.0%,44.7µM*,0.5,-24.3%,29.4%,-22.9%
COCCCN1CN=C(Nc2nc3ccccc3o2)NC1,12.6µM*,u,-3.9,-5.0%,2.8%,7.1%
COC(=O)Nc1ccc(S(=O)(=O)N2CCN(C)CC2)cc1,79.4µM*,u,7.4,4.3%,21.9%,-2.8%
CCC(=O)N(Cc1ccc(S(N)(=O)=O)cc1)C1CC(=O)N(c2ccc(OC)cc2)C1=O (configuration not stated),-11.2%,8.91µM*,-10.1,-3.3%,59.3%,1.0%
Cc1ccc(-n2ncc3c(=O)n(-c4cccc(C)c4)c(=O)[nH]c32)cc1,x,x,0.0,x,x,-11.3%
CCN1CC2=C(OC(N)=C(C#N)C2c2cccs2)/C(=C\c2cccs2)C1 (configuration not stated),u,44.7µM*,x,35.5µM*,u,-17.4%
COc1cc(NC(=S)NC(C)(C)C)c(OC)cc1Cl,u,u,-0.6,-37.4%,-7.5%,u
CCN(CC)c1ccc(NC(=O)c2ccco2)c(C)c1,-35.8%,u,x,-12.0%,-7.7%,-7.8%
COc1ccccc1NC(=O)C(=O)NNS(=O)(=O)c1ccc2ccccc2c1,-6.8%,12.9%,-2.9,u,37.3%,-19.0%
CC(=O)c1ccc2c(c1)Cc1cc(C(C)=O)ccc1-2,-5.4%,7.9%,4.5,-0.6%,18.0%,-12.9%
NNC(=O)c1ccc2c(c1)S(=O)(=O)NNC2=O,28.2µM*,11.2µM*,-11.7,-31.8%,76.5%,u

# Assay outcomes from PubChem.
